From PubChem
PrPC surface inh = inhibitors of human cell surface prion protein PrPC, primary screen, cell-based, TR-FRET; Major prion protein (Homo sapiens), P04156; TR-FRET read-out; inhibition, % at 13.8 µM; actives 0.43% (n = 370,000); AID 720596, 2013; in the data active = inhibition above about 24%; note: 0% = median of the test wells and 100% = reference compound wells
CCHF vOTU inh = CCHFV vOTU protease inhibitors, primary screen, biochemical, Pep-AMC substrate, fluorescence. Crimean-Congo hemorrhagic fever virus L polyprotein viral ovarian tumor (vOTU) protease …. inhibition, % at 11.5 µM. actives 0.55% (n = 370,000); in the data active = inhibition above about 30%; note: 0% = vehicle wells with enzyme and 100% = no enzyme wells
BH1578 lux ind = inducers of Vibrio cholerae quorum light production without autoinducers, primary screen, BH1578 luxS cqsA deficient, single point. V. cholerae BH1578 lux reporter, luminescence, 6 h. activation, % at 18.7 µM. actives 0.16% (n = 350,000). AID 588436, 2011; in the data active = activation mostly above about 9.7%, no sharp cut-off
Yp Topo-I inh = Yersinia pestis topoisomerase I inhibitors, primary screen, biochemical, cleavage product accumulation, plate reader, single point; actives 0.064% (n = 360,000); activity, % at 10 µM; Y. pestis Topo-I cleavage product accumulation; DNA topoisomerase I (Yersinia pestis CO92); in the data active = activity above about 50%, passing the limit was not always enough
PrPC TRFRET cf = confirmation of inhibitors of cell surface human prion protein, confirmation, cell-based, TR-FRET; shares compounds with PrPC surface inh; inhibition, % at 13.8 µM; cell surface PrPC level; actives 65% (n = 1,500); AID 743200, 2013; in the data active = inhibition above about 25%
LD9 tox = cytotoxicity in LD9 cells, cytotoxicity control for cell surface PrPc inhibitor project, cell-based, luminescence, high throughput | shares compounds with PrPC surface inh | luminescence viability | inhibition, % at 13.8 µM | actives 29% (n = 1,500); in the data active = inhibition above about 9.5%
Starred values were filed as active, the others as inactive; i = inactive; · = no result given; ! = not active in a repeat. Rows were chosen to be rich in hits. Some 1.1% of all compounds tested hit in one or more screens of this group.

SMILES	PrPC surface inh	CCHF vOTU inh	BH1578 lux ind	Yp Topo-I inh	PrPC TRFRET cf	LD9 tox
COc1cc(C(=O)NC2CCN(Cc3ccccc3)CC2)cc(Cl)c1OC	6	-2	i	2	·	·
COc1cc(C(=O)Nc2scc(-c3ccc(Br)cc3)c2C(=O)O)cc(OC)c1OC	56*	4	-1	-5	60*	-5
Cc1ccc(-n2c(SCn3nnc4ccccc4c3=O)nnc2-c2cccnc2)c(C)c1	-2	-9	i	16	·	·
COC(=O)C1CCN(C(=O)c2cc(-c3ccc(Cl)s3)nc3ccccc23)CC1	36*	-63	-2	24	33*	27*
O=C(COC(=O)CSc1ccc2ccccc2c1Br)NC1CC1	56*	-9	i	12	79*	-7
O=C(Nc1cnc2ccccn2c1=O)c1ccc(Cl)cc1Cl	-8	-6	-1	4	·	·
COc1ccc2c(C)c(C(=O)O)oc2c1	28*	-20	-3	5	30*	-1
Clc1cccc(Nc2ncnc3ccc(Br)cc23)c1	63*	9	i	-17	76*	2
O=C1C(NC(=O)N2c3ccccc3C=Cc3ccccc32)CCCCN1Cc1cccc(Cl)c1 (stereo not drawn)	-4	2	·	·	·	·
CCCCCCCCn1c(=O)c(C(=O)OC)c(N)c2ccccc21	11	-10	0	19	·	·
Nc1nonc1-n1nnc(C(=O)N/N=C/c2cccc(Cl)c2)c1CN1CCCCCC1	3	3	0	17	·	·
CCN1C(=O)C(NC(C)=O)c2cc(OC)ccc21 (stereo not drawn)	-5	5	i	3	·	·
Cc1nn(CCOc2ccccc2)c(=O)n1-c1c(F)cccc1F	5	10	0	-1	·	·
COCc1cc(N2CCN(C(=O)OC(C)(C)C)C[C@@H]2C)ccc1N1C[C@@H](C)O[C@@H](C)C1	3	27	·	·	·	·
CC(=O)/C(N=Nc1ccc(OC(F)(F)F)cc1)=C(\C)O	-6	-3	i	-4	·	·
COc1ccc(C(=O)C[n+]2cc(Br)cc3ccccc32)cc1[N+](=O)[O-]	27*	4	-1	-9	9	-1
Cc1cc2cc(CNC(=O)c3ccc(S(=O)(=O)N(C)C)cc3)ccc2n1C	54*	9	0	14	36*	-4
COc1ccc2[nH]c3c(NCCN(C(C)C)C(C)C)ncnc3c2c1	-11	-16	-5	1	·	·
CCN1C(=O)C2(C(C(=O)c3cc4ccccc4o3)=C(O)C(=O)N2CCCN2CCOCC2)c2ccccc21 (stereo not drawn)	72*	-7	0	15	99*	-8
Cc1csc(NC(=O)c2cc3c(s2)CCCC3)n1	26*	9	i	-2	20	7
COC(=O)c1c(C)cc(O)c(C=O)c1O	·	·	0	2	·	·
O=C(CNC(=O)C1COc2ccccc2O1)N/N=C\c1cccc(O)c1 (stereo not drawn)	-5	19	i	-6	·	·
CCCNC(=O)c1cc(Cl)c(NC(=O)C2=C(C)OCCS2)cc1OC	26*	16	i	23	32*	-2
COc1ccc(CC(N)c2csc(NC(=O)Nc3ccccc3Oc3ccccc3)n2)cc1 (stereo not drawn)	19	-7	0	-1	·	·
CC(C)CCNC(=O)C(NS(=O)(=O)c1ccc2c(c1)c(=O)n(C)c(=O)n2C)c1ccccc1 (stereo not drawn)	-2	0	0	1	·	·
SMILES	PrPC surface inh	CCHF vOTU inh	BH1578 lux ind	Yp Topo-I inh	PrPC TRFRET cf	LD9 tox
O=C(NCc1cccnc1)C1CCN(S(=O)(=O)c2cccnc2)CC1	3	-3	i	-7	·	·
Cc1ccc(C(C)C)c(OCc2ccc(C(=O)N/N=C/c3ccc(O)cc3O)cc2)c1	38*	10	-3	-17	43*	17*
COc1ccc(N2C(=O)CC(NNC(=O)c3cccnc3)C2=O)cc1 (stereo not drawn)	3	-7	0	-3	·	·
c1cnc2c(c1)ccc1cccnc12	25*	2	1	-9	25*	14*!
COc1ccc(C(C)(C)C)cc1NC(=O)Nc1ccc2c(c1)OCO2	25*	-10	i	-22	16	-1
Cc1csc(NC(=O)c2cc3c(s2)CCCCC3)n1	25*	5	0	-11	16	1
CCOC(=O)CNC(=O)c1c2c(nc3ccccc13)CCCC2	6	4	-7	-7	·	·
COC(=O)c1c(C)oc(C)c1S(=O)(=O)N1CCCCC1	-1	-3	-1	0	·	·
O=[N+]([O-])c1c(Nc2ccc(O)cc2)cc(Cl)c2nonc12	80*	9	-1	-20	94*	99*
CC(=O)c1ccc(OCc2cc(C(=O)N(C)Cc3nc4c(C)cccc4[nH]3)no2)cc1	27*	4	0	14	26*	0
COCc1c(C(=O)N2CCc3ccccc32)oc2ccccc12	26*	13	0	8	3	-4
Cc1ccnc2c1ccc1cccnc12	35*	-9	-1	3	38*	35*
N#Cc1ccccc1NC(=O)CSc1nnc(-c2ccc(F)cc2)n1-c1ccccc1	38*	3	3	-1	29*	2
CSc1cccc(NS(=O)(=O)c2ccc3c(c2)CCN3C(C)=O)c1	25*	20	6	10	21	15*
COc1ccc(C2=C(Nc3ccc(C)cc3)c3ccccc3C2=O)cc1	-8	5	0	-11	·	·
COCCCOc1cc(NCc2ccccc2)c2ncn(C(C)C)c2c1	-3	7	0	26	·	·
Cn1cc(CNC(=O)c2cc(-c3ccccc3)nc3ccc(Br)cc23)cn1	-1	-22	i	29	·	·
NC(c1csc(NC(=O)Nc2cccc(Cl)c2)n1)C1CCCCC1 (stereo not drawn)	26*	1	0	-17	23	-3
C/C=C(/C)C(=O)O[C@@H]([C@H](O)c1cc2ccc(=O)oc2cc1OC)C(C)(C)O[C@@H]1O[C@H](CO)[C@@H](O)[C@H](O)[C@H]1O	3	-28	i	3	·	·
CCOC(=O)C1=C(c2ccccc2)NC(=O)NC1c1ccc(O)c(Cl)c1 (stereo not drawn)	36*	4	0	1	49*	52*
COc1ccc2c(=O)cc(C(=O)O)oc2c1	4	-20	0	-2	·	·
Cc1cc2cc(CNC(=O)c3ccc(S(=O)(=O)N4CCOCC4)cc3)ccc2n1C	43*	-3	i	20	45*	-6
CN(C(=O)c1cc(COc2c(F)cccc2F)on1)C1CCOC1 (stereo not drawn)	4	-19	0	6	·	·
O=C(NNc1ccccc1Br)C(O)(c1cccc(C(F)(F)F)c1)c1cccc(C(F)(F)F)c1	30*	23	i	-13	6	1
